Assay [1] deals with Thyrotropin receptor (Homo sapiens) (UniProt P16473). Briefly: qHTS assay to identify small molecule antagonists of the thyroid stimulating hormone receptor (TSHR) signaling pathway (AID 1259385; calls by dose curve; also: nearly all actives have a fitted effect of over 20% in size). Summed up: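 TSHR-HEK293 cells were plated and held 18 h at 37C/5% CO2, then given compound plus Ro20-1724 and stimulated with TSH at 1.5 ng/mL final. After 30 min at room temperature, cAMP was detected with cAMP-d2/anti-cAMP-cryptate (1 h) by fluorescence.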
A general note: Quantitative high-throughput screening tests each substance at several concentrations.

Assay [2] addresses Progesterone receptor (Homo sapiens) (UniProt P06401). Briefly: qHTS assay to identify small molecule agonists of the progesterone receptor (PR) signaling pathway (AID 1346784; calls by dose curve; also: nearly all actives have a fitted effect of over 30% in size). Summed up: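 The screen uses PR-UAS-bla HEK 293T cells in charcoal-stripped serum (2%). Compounds are applied for 16 hr at 37C after a 6 hr pre-incubation, and reporter activity is detected with a FRET beta-lactamase substrate after 2 hr at room temperature.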

Assay [3] has the same target. Briefly: qHTS assay to identify small molecule antagonists of the progesterone receptor (PR) signaling pathway (AID 1346795; active = well fitted inhibition curve with a large enough effect in the signal ratio in the repeat runs, not every such curve was filed as active; the % refers to the signal ratio). Summed up: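 After 6 hr plating at 37C in 2% stripped-serum medium, PR-UAS-bla HEK293T cells got compounds, then 1 nM R5020. Sixteen hours later, LiveBLAzer substrate was applied for 2 hr at room temperature and fluorescence was recorded.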
Assay [4] in a line: qHTS assay to identify small molecule antagonists of the progesterone receptor (PR) signaling pathway - cell viability counter screen (AID 1346798). Also: nearly all actives have a fitted effect of over 50% in size. Also: potency is read from the fitted curve at half-maximal effect. As to activity change, negative = cytotoxicity: series mostly up to about 92 µM. Summed up: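 Viability was determined by ATP-based luminescence (CellTiter-Glo) in PR-UAS-bla HEK293T cells cultured in 2% charcoal-stripped serum and incubated 16 hr with compounds under R5020 stimulation.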
Assay [5] in a line: qHTS assay to identify small molecule agonists of the progesterone receptor (PR) signaling pathway - cell viability counter screen (AID 1346799; calls by dose curve; also: nearly all actives have a fitted effect of over 45% in size). Summed up: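 Viability was scored by ATP luminescence (CellTiter-Glo, 30 min, room temperature) in the same wells used for the reporter readout, after 16 hr compound exposure of PR-UAS-bla HEK293T cells.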
Assay [6] in a line: qHTS assay to identify small molecule antagonists of the TGF-beta/Smad signaling pathway - cell viability counter screen (AID 1346824). Also: nearly all actives have a fitted effect of over 50% in size. Summed up: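 SBE-bla HEK 293T cells were plated overnight at 37 C, then given compounds in DMSO plus TGF-beta1 (added as 0.25 ng/mL solution) for 5 hr. After the bla read, CellTiter-Glo was added to the same wells and luminescence read after 30 min at room temperature.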

Assay [7] is described as follows: qHTS assay to identify small molecule agonists of the TGF-beta/Smad signaling pathway (AID 1346859; active = well fitted activation curve with a large enough effect in the signal ratio in the repeat runs, not every such curve was filed as active; the % refers to the signal ratio; also: series mostly up to about 77 µM). Summed up: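 Dual-wavelength fluorescence (460/530 nm emission) quantified beta-lactamase expression under the Smad binding element in HEK 293T cells following 5 hr compound treatment at 37 C.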
Assay [8] in a line: Human pregnane X receptor (PXR) small molecule agonists, qHTS cell viability counter screen (AID 1346977). Also: nearly all actives have a fitted effect of over 50% in size. Also: potency is read from the fitted curve at half-maximal effect. Summed up:
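HepG2 cells stably carrying the PXR-Luc reporter are cultured with 5% charcoal-stripped FBS and treated with compounds for 24hr. CellTiter-Fluor is added at 23hr and fluorescence is read after 1hr.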

Assay [9] can be described thus: Caspase-3/7 induction in HepG2 cells by small molecules, qHTS assay (AID 1346978). Also: nearly all actives have a fitted effect of over 15% in size. Summed up:
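Wild-type HepG2 cells (2,000/well) were settled 5 h at 37 C, 5% CO2, then exposed to compounds in DMSO for 17 h. Caspase-3/7 activity was read by luminescence 30 min after adding Caspase-Glo 3/7 reagent at room temperature.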

Assay [10] is described as follows: Caspase-3/7 induction in CHO-K1 cells by small molecules, qHTS cell viability counter screen (AID 1346979). Also: nearly all actives have a fitted effect of over 35% in size. Also: potency is read from the fitted curve at half-maximal effect. Summed up: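 Seeding: 1,500 CHO-K1 cells/well. Rest: 5hr, 37C. Treatment: compounds in DMSO, 16hr. Read: CellTiter-Fluor, 1hr, fluorescence.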
Assay [11] is described as follows: Caspase-3/7 induction in CHO-K1 cells by small molecules, qHTS assay (AID 1346980). Also: nearly all actives have a fitted effect of over 15% in size. Summed up:
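Wild-type cells were seeded at 1,500 per well and settled 5 hr at 37 C, 5% CO2, then exposed to DMSO-dissolved compounds for 17 hr. Caspase-Glo 3/7 reagent was added, and luminescence was read after 30min at room temperature.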

Assay [12] in a line: Caspase-3/7 induction in HepG2 cells by small molecules, qHTS cell viability counter screen (AID 1346981). Also: nearly all actives have a fitted effect of over 30% in size. Also: potency is read from the fitted curve at half-maximal effect. As to activity change, negative = cytotoxicity: series mostly up to about 92 µM. Summed up: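 Counter screen for cytotoxicity: HepG2 exposed 16 hr to compounds, then CellTiter-Fluor viability signal (fluorescence, 1 hr reagent incubation).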
Assay [13] deals with Nuclear receptor subfamily 1 group I member 2 (Homo sapiens) (UniProt O75469). The experiment in a line: Human pregnane X receptor (PXR) small molecule agonists, qHTS assay (AID 1346982). Also: nearly all actives have a fitted effect of over 35% in size. Also: potency is read from the fitted curve at half-maximal effect. Summed up: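 Luminescence (ONE-Glo, 30 min RT) after 24 hr compound exposure of PXR-Luc HepG2 cells; cells rested 5 hr post-plating in 5% charcoal-stripped FBS medium.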
Assay [14] is described as follows: qHTS assay to identify small molecule agonists of the TGF-beta/Smad signaling pathway - cell viability counter screen (AID 1346829). Also: top concentration of the series differs between compounds; nearly all actives have a fitted effect of over 45% in size. Summed up: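 CellTiter-Glo luminescence readout; SBE-bla HEK 293T cells, overnight plating, compound 5 hr at 37 C/5% CO2, then bla substrate 2 hr RT, then CellTiter-Glo 30 min RT.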
Assay [15] has as its target Thyrotropin-releasing hormone receptor (Homo sapiens) (UniProt P34981). The experiment in a line: qHTS assay to identify small molecule antagonists of the thyrotropin-releasing hormone receptor (TRHR) signaling pathway (AID 1346877; active = well fitted inhibition curve with a large enough effect in the repeat runs, not every such curve was filed as active; also: series mostly up to about 51 µM). Summed up: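 In this cell-based calcium flux format, HEK293 cells expressing TRHR received test compound for 5 min before the agonist TRH (1 nM final). Dye loading lasted 2 h at 37 °C.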

Assay [16] has the same target. The experiment in a line: qHTS assay to identify small molecule agonists of the thyrotropin-releasing hormone receptor (TRHR) signaling pathway (AID 1346891; calls by dose curve; also: series mostly up to about 58 µM). Summed up: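 Kinetic fluorescence (3 min, 1 s intervals) reported intracellular calcium after compound transfer onto TRHR-Hek293 cells pre-loaded with dye for 2 h at 37 °C.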

We go through 8 molecules from PubChem BioAssay (Tox21).

The structures appear in SMILES notation. Values without a mark were called inactive. Results filed as inconclusive are left out. Active and inactive are the calls of the source. Unless noted, calls follow the shape of the dose curve; as a rule, active = well fitted curve in the direction sought with a large enough effect in the repeat runs; inconclusive = weak or mixed curves; inactive = no such curve, though single readings can be large; an effect the other way counts as inactive or inconclusive.
% is scaled to controls: 0 for no effect and ±100 for the full control effect.

Thyrotropin receptor (Homo sapiens), sequence (P16473 whole entry, looked up): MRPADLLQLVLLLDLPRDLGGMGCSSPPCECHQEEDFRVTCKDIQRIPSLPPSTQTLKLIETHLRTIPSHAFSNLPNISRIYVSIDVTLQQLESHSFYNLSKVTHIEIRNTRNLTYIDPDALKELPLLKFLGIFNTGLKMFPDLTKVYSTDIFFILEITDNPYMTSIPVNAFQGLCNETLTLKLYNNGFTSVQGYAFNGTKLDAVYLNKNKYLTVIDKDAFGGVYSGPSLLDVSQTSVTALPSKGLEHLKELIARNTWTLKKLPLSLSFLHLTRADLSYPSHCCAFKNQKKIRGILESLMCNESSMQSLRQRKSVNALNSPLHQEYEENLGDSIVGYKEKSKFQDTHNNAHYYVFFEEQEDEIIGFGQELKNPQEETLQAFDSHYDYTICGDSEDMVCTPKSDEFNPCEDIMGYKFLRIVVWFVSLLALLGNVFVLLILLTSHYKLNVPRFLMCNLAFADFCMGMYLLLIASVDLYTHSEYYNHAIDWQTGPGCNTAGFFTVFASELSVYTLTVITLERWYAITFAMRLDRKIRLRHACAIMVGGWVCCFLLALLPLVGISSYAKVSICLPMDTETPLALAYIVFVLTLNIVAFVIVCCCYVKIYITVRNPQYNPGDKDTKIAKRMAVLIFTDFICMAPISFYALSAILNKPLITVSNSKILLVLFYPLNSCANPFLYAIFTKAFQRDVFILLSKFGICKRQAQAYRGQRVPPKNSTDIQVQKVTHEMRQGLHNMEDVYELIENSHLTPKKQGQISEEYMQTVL
Thyrotropin-releasing hormone receptor (Homo sapiens), sequence (P34981 whole entry, looked up): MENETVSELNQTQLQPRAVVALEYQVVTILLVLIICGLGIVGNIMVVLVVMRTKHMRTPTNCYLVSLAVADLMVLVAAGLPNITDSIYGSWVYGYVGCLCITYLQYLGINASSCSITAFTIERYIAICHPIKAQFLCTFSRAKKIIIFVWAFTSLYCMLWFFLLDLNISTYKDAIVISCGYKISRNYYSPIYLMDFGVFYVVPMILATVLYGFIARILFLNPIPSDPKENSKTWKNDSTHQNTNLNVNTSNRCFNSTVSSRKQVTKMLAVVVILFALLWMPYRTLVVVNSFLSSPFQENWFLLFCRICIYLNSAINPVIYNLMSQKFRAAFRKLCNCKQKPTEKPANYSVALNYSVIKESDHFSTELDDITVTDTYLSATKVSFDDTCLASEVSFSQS
Nuclear receptor subfamily 1 group I member 2 (Homo sapiens), sequence (O75469 whole entry, looked up): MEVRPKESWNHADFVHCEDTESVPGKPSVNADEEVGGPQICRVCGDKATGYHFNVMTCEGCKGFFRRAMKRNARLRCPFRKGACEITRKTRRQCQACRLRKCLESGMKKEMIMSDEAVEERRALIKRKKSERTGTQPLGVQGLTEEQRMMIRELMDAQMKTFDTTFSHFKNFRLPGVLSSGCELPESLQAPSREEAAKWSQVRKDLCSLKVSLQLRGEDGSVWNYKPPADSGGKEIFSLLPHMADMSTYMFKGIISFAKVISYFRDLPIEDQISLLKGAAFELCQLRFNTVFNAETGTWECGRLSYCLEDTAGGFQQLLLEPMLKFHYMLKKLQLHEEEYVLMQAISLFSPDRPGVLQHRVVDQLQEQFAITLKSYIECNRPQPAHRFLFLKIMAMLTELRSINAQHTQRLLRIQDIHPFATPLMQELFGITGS
Progesterone receptor (Homo sapiens), sequence (P06401 whole entry, looked up): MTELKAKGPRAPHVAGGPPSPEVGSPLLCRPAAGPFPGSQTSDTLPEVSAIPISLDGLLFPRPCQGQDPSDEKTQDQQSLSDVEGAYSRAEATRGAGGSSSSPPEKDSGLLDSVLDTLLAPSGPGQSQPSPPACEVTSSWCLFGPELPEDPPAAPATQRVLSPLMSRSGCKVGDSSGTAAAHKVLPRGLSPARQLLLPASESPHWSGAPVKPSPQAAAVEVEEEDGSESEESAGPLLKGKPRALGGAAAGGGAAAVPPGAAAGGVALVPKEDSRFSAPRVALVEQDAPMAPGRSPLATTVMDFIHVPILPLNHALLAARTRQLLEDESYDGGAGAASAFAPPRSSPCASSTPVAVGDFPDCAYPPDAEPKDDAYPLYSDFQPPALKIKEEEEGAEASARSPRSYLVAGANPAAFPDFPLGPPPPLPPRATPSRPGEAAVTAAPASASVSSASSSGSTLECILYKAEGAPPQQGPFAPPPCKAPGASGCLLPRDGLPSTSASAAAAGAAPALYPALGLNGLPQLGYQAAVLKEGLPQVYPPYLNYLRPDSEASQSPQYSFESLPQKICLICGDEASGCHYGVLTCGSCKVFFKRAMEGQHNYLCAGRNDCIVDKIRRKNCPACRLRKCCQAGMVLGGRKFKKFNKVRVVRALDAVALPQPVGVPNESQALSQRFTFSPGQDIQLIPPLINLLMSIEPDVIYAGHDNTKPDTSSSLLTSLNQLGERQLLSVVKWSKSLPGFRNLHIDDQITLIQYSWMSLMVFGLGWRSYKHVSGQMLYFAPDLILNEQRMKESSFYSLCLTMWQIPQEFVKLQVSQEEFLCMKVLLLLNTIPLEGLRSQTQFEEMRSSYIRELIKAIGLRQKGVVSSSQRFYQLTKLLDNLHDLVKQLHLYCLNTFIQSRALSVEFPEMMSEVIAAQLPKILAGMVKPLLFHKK

As for `NS(=O)(=O)c1ccccc1Cl`, the Potency result in assay [1], in assay [2], in [3], in assay [4], in assay [5] and in [6] was “inactive” throughout. For the same molecule, the Potency result in assay [8], in [9], in assay [10], in [12] and in [13] was “inactive” in each case. The call in assay [7] and in [11] was inactive.

As to `COCCCOCCCOC`, the Potency result in assay [1], in assay [2], in assay [3], in [4], in [5] and in [6] was “inactive” in each case. Also, the Potency result in assay [8], in [9], in assay [10], in assay [12] and in [13] was “inactive” each time. Also, the call in assay [14], in [7], in assay [15], in [16] and in assay [11] was inactive.

Take `Cn1cc(S(C)=O)c(=O)c2ccc(F)cc21` (centres undefined): the Potency result in assay [1], in assay [2], in assay [4], in assay [5], in [6] and in assay [8] was “inactive” in each case. The Potency result in [9], in assay [10], in [12] and in assay [13] was “inactive” each time. For the same molecule, the molecule was called inactive in assay [14], in assay [7], in assay [15], in [16] and in [11].

As for `CC(C)(C)NCCNC(C)(C)C`, the Potency result in assay [1], in assay [2], in assay [5], in [6], in assay [8] and in assay [9] was “inactive” in each case. Moreover, the Potency result in assay [10], in assay [12] and in assay [13] was “inactive” each time. Besides, in assay [4], the Potency was 0.864 µM (active). Further, the molecule was called inactive in assay [14], in assay [7] and in [11].

Take `OCCOc1ccc(OCCO)cc1`: the Potency result in [1], in assay [2], in assay [4], in assay [5], in assay [6] and in assay [8] was “inactive” each time. Moreover, the Potency entry in [9], in [10], in assay [12] and in assay [13] was “inactive” throughout. Moreover, the molecule was classed as inactive in assay [14], in assay [7] and in [11].

As to `C=C(C)C(=O)OCCCCCCCC(C)C`, the Potency entry in assay [1], in assay [2], in assay [3], in assay [4], in [5] and in [6] was “inactive” in each case. For the same molecule, the Potency entry in [9] was “inactive”. The molecule was called inactive in assay [14], in assay [7], in assay [15], in assay [16] and in assay [11]. The Potency in assay [8] was 0.976 µM (active); in assay [10] it was 1.09 µM (active); in assay [12] it was 1.38 µM (active); in assay [13], 0.87 µM (active).

For `CCOC(=O)C(=O)OCC`, the Potency entry in [1], in assay [2], in assay [3], in assay [4], in [5] and in assay [6] was “inactive” throughout. Further, the Potency entry in assay [8], in [9], in assay [10], in [12] and in assay [13] was “inactive” each time. Besides, the molecule was classed as inactive in assay [14], in assay [7] and in assay [11].

As to `NCCCNCCSP(=O)(O)O`, in assay [1], the activity change, negative = inhibition is -3.62% [at 8.39 µM]. In addition, the activity change, negative = cytotoxicity in [4] was 1.3% [at 8.39 µM]; in assay [5] it was 17.5% [at 8.39 µM]; in [14], -10% [at 6.97 µM]; in [8], 7.22% [at 8.39 µM]; in assay [10], 5.53% [at 8.39 µM]; in [12], 1.15% [at 8.39 µM]. Moreover, the viability change, negative = cytotoxic in [6] was 10.3% [at 6.97 µM]. The results for the activation in assay [7], in assay [16] and in assay [13] were 0.256% [at 6.97 µM], -0.402% [at 5.23 µM] and -4.2% [at 8.39 µM], respectively. In addition, the activity, negative = inhibition in assay [15] is 2.65% [at 4.65 µM]. Besides, the caspase activation in assay [9] was -1.36% [at 8.39 µM]. Moreover, the caspase-3/7 activation in assay [11] was 0.0901% [at 8.39 µM].
